Records with an inconclusive call do not appear. Values without a mark were called inactive. Calls of active or inactive are those of the source. Calls follow the shape of the full dose curve.
The compounds below were run against Vitamin D3 receptor (Homo sapiens) (UniProt P11473) (assay: qHTS assay for small molecule antagonists of vitamin D receptor signaling (AID 588541;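 as to activity change, negative = inhibition: receptor activated by calcitriol during compound treatment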)). Settings: HEK293T VDR-UAS-bla, beta-lactamase ratio, antagonist mode; series mostly up to 76.7 µM; activity change, negative = inhibition: at the top concentration.
Description: NIH Chemical Genomics Center [NCGC]
U.S. Environmental Protection Agency [EPA]
National Institutes of Environmental Health Sciences [NIEHS]
National Toxicology Program [NTP]
The Vitamin D receptor (VDR) is a member of nuclear hormone receptor superfamily and it plays a critical role in calcium homeostasis and bone metabolism. It plays a role in inducing cell differentiation, inhibiting cell growth and in thrombogenicity. So, VDR that mediates these effects represents a pharmacological target in prevention and treatment of hyperproliferative malignancies, such as cancer and psoriasis, cardiovascular, immunological, inflammatory and renal diseases etc.
NCGC Assay Protocol Summary
Using a beta-lactamase reporter-gene under control of Vitamin D receptor (VDR) response element, a cell-based assay [GeneBLAzer (VDR -UAS-bla assay developed by Invitrogen] was used to measure VDR ligands signaling. GeneBLAzer VDR -UAS-bla HEK293T cells were used with assay medium containing 2% charcoal-stripped FBS. The assay was performed in clear bottom black Greiner 1536-well plates. Library compounds were measured for their ability to inhibit the reporter gene activity. Compounds were screened in a titration series in 1536-well format. The fluorescence intensity (405 nm excitation, 460/530 nm emission) was measured using an EnVision plate reader. Data was normalized relative to 1-alpha,25-Dihydroxy vitaminD3 control (50 nM, 100%) and DMSO only wells (basal, 0%). Concentration-response titration points for each compound were fitted to the Hill equation yielding concentrations of half-maximal inhibition (IC50) and maximal response (efficacy) values.
qHTS protocol for VDR beta-lactamase assay in antagonist mode
[Step] [Parameter] [Value] [Description]
1. Reagent; 5 uL; 2000 cells/well
2. Incubation; 37 C for 5 hrs
4. Controls (DMSO); 23 nL,
5. Agonist (Stimulator); 1uL; 1-alpha,25-Dihydroxy vitaminD3 at 50 nM and 3 nM final concentrations
6. Incubation; 37 C for 16 hrs
7. Detection reagent; 1 uL of CCF4-dye
8. Incubation; RT for 2 hrs
9. Detection; Fluorescence; Envision plate reader
% is scaled to controls: 0 for no effect and ±100 for the full control effect.

Sequence of Vitamin D3 receptor (Homo sapiens) (P11473 whole entry, looked up): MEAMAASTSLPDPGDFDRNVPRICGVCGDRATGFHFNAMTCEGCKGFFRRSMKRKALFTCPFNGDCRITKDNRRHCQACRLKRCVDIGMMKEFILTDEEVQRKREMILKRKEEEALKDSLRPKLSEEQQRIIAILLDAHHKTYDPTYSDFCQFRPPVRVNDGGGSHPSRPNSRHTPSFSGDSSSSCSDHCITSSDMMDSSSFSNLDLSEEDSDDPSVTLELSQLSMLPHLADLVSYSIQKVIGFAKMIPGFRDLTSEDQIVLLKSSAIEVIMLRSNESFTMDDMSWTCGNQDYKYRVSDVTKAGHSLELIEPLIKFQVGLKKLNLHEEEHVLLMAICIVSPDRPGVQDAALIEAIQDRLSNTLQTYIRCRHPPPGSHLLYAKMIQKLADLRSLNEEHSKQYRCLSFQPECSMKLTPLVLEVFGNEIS

Row | SMILES | activity change, negative = inhibition | Potency
1 | C[C@]12CCC(=O)C=C1CC[C@@H]1[C@@H]2[C@@H](O)C[C@]2(C=O)[C@@H](C(=O)CO)CC[C@@H]12 | 6.26% | –
2 | CC(C)C(=O)OCC(C)(C)C(O)C(C)C (stereo not given) | 1.81% | –
3 | CCOC(=O)C(C)Oc1ccc(Oc2cnc3cc(Cl)ccc3n2)cc1 (stereo not given) | -4.06% | –
4 | CC/C=C/CCCCCCCCCCOC(C)=O | 6.11% | –
5 | CS(C)=O | 0.709% [at 54 mM] | –
6 | CCCCOCCOCCOC(C)=O | 0.654% | –
7 | CCCCCCCCCCO | – | inactive
8 | Cn1c(=O)[nH]c(=O)n(C2CCC(O)CC2)c1=O (stereo not given) | -5.01% | –
9 | c1ccc2c(c1)Cc1ccccc1-2 | 1.86% | –
10 | O=C(O)CCCCCCCCCCC(=O)O | -2.57% | –
11 | CCC(C)OC(=O)N1CCCCC1CCO (stereo not given) | -0.199% | –
12 | CC(=O)OC1CCC(C(C)(C)C)CC1 (stereo not given) | 2.75% | –
13 | CCCCCC1CCC(=O)O1 (stereo not given) | 1.79% | –
14 | CC1=CC(=O)CC(C)(C)C1 | 0.379% | –
15 | CC(C)c1ccc(C(C)C)cc1 | 4.22% | –
16 | CCCCCCCCCCCO | 6.39% | –
17 | CC(Cl)(Cl)C(=O)OCCOc1cc(Cl)c(Cl)cc1Cl | 8.6% | –
18 | CCCOC(=O)c1ccc(C(=O)OCCC)nc1 | -5.48% | –
19 | CCC(=O)C1C(=O)CC(C(=O)O)CC1=O (stereo not given) | -6.18% | –
20 | CCCCCCCCCC[N+](C)(C)Cc1ccccc1 | -9.31% | –

Row | SMILES | activity change, negative = inhibition | Potency
21 | C#CCOC(=O)[C@@H](C)Oc1ccc(Oc2ncc(Cl)cc2F)cc1 | 1.68% | –
22 | COC(=O)c1cccc(C)c1S(=O)(=O)NC(=O)Nc1nc(OCC(F)(F)F)nc(N(C)C)n1 | 2.12% | –
23 | FC(F)(F)c1ccc(Cl)c(Cl)c1 | 0.363% | –
24 | Fc1ccc(Br)cc1 | 4.15% | –
25 | C=CC(=O)OCCOCC(CC)(COCCOC(=O)C=C)COCCOC(=O)C=C | – | 28.2 µM (active)
26 | Cc1ccc(C(C)(C)C)c(O)c1 | -6.05% | –
27 | CC1(C)C(=O)N(Br)C(=O)N1Br | -4.12% | –
28 | O=C(O)CN(CCO)CCN(CC(=O)O)CC(=O)O | 2.83% | –
29 | CCCCOCCOCCO | 8.85% | –
30 | O=S(c1ccc(Cl)cc1)c1cc(Cl)c(Cl)cc1Cl (stereo not given) | -12.1% | –
31 | CSc1ccc(Cl)cc1 | -9.07% | –
32 | CCCC/C=C\CCCCCCCCO | 4.75% | –
33 | O=C(OCC1CCC2OC2C1)C1CCC2OC2C1 (stereo not given) | -1.44% | –
34 | CCCCCCC(O)CCCCCCCCCCC(=O)OC (stereo not given) | 6.14% | –
35 | NN(c1ccccc1)c1ccccc1 | 2.85% | –
36 | CC(C)c1cccc(C(C)C)c1 | 2.23% | –
37 | N[C@@H]1[C@@H](O)[C@H](O)[C@@H](CO)O[C@H]1O | 1.4% | –
38 | O=C(O)C1(C(=O)Nc2ccc(Cl)cc2Cl)CC1 | -3.4% | –
39 | Nc1ccc(N)c2c1C(=O)c1c(N)ccc(N)c1C2=O | 6.35% | –
40 | CCCCCCCCCC(C)=O | 4.1% | –
